Shown are actives, neighbours in structure and some others; about 3.1% of the full set was active somewhere.
Bead autofluor – counter-screen for toxin protease inhibitors: compound fluorescence; 360,000 compounds, 3.1% hits; compound autofluorescence counterscreen, microsphere flow cytometry; hits give high values; fluorescence intensity (test concentration not listed); in the data active means fluorescence intensity above about 16000; inconclusive means no clear call, values can overlap the other calls
Anthrax LF prot – Bacillus anthracis LF protease inhibitors, primary screen, biochemical, multiplex microsphere, MLPCN library; 360,000 compounds, 0.12% hits; inhibition, % at 10 µM; multiplex microsphere protease cleavage assay; AID 588501, 2011; Lethal factor (Bacillus anthracis), P15917; further: plate controls were buffer without enzyme for full effect and enzyme alone for no effect
BoNT-F LC inh – BoNT/F light chain protease inhibitors, primary screen, biochemical, flow cytometry, MLPCN library | Botulinum neurotoxin type F light chain protease (Clostridium botulinum) | Multiplex microsphere protease cleavage assay | inhibition, % at 10 µM | 360,000 compounds, 0.22% hits; in the data active means inhibition above about 35%, passing the limit was not always enough; inconclusive means no clear call, values can overlap the other calls; further: plate controls were buffer without enzyme for full effect and enzyme alone for no effect
SSB-PriA inh – inhibitors of Klebsiella pneumoniae PriA binding to SSB C-terminal tail, primary screen, biochemical, AlphaScreen; PriA–SSB C-terminal tail interaction (Klebsiella pneumoniae); AlphaScreen SSBct-PriA binding, biotinylated peptide; inhibition, % at 33 µM; 430,000 compounds, 0.6% hits; AID 1272365, 2023; in the data active means inhibition mostly above about 37%, no sharp cut-off; inactive means mostly below about 20%;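 further: plate controls were negative control peptide for no effect and reference peptide for full effect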
BoNT-A LC inh2 – BoNT/A light chain protease inhibitors, primary screen, biochemical, flow cytometry, MLPCN library; Botulinum neurotoxin type A light chain protease (Clostridium botulinum A str. ATCC 3502); inhibition, % at 10 µM; multiplex microsphere protease substrate cleavage; 360,000 compounds, 0.17% hits; AID 588499, 2011; further: plate controls were buffer without enzyme for full effect and enzyme alone for no effect
* hit, by the source's call; u = inconclusive; x = no result shown; ! = not active in a repeat. Unless noted, no stated cut-off is given here; in the data, active means inhibition above about 30%; inconclusive means no clear call, values can overlap the other calls; inactive means below that.

SMILES	Bead autofluor	Anthrax LF prot	BoNT-F LC inh	SSB-PriA inh	BoNT-A LC inh2
Cc1ccc(-n2c(O)c(C=Nc3ccc4c(c3)OCO4)c3ccccc3c2=O)cc1C	22790*	-5.2	-3.8	-6.3	0.7
CCCCOc1ccc(C(=O)NCC2(c3ccccc3)CCOCC2)cc1	22415*	-0.2	1.6	-2.3	u
CCCn1nc(-c2ccccc2)c2sc(N3CCCC3)nc2c1=O	x	x	x	-1.0	x
O=C1CS/C(=N\C(=O)N2c3ccccc3Sc3ccccc32)N1	24179*	0.8	-2.9	x	-1.1
O=[N+]([O-])c1cccc(/C=N/n2c(COc3ccccc3)n[nH]c2=S)c1	16172*	-8.2	2.9	x	0.3
CCCC(=O)NCC(=O)NCc1ccnc(N(C)C)n1	x	x	x	-1.0	x
CCc1c(C)c2ccc(OCC(=O)OC(C)C)c(C)c2oc1=O	24390*	1.2	-1.9	2.7	-1.2
O=C(NCc1ccc2c(c1)OCO2)c1ccc(Cl)c(S(=O)(=O)N2CCOCC2)c1	23645*	-0.1	-2.2	-1.4	0.7
Clc1cccc(-c2ccc(/C=N/n3cnnc3)o2)c1Cl	3083	-9.0	3.9	x	-0.5
Cc1ccccc1C(=O)N/N=C/c1ccncc1	19987*	-2.0	-0.8	x	u
CCOC(=O)N1CCN(C(=O)CCc2nc3sc4c(c3c(=O)[nH]2)CCCCC4)CC1	x	x	x	-19.0	x
O=c1oc(Cc2cccc3ccccc23)nc2scc(-c3ccccc3)c12	x	x	x	-24.0	x
COc1cccc(C2=NOC(C(=O)Nc3cccc(C(C)=O)c3)C2)c1 (stereo unspecified)	19143*	-2.6	11.4	-3.5	8.9
CCCCOc1ccccc1C1C(C(=O)OC)=C(C)N(C)C(C)=C1C(=O)OC	22647*	0.9	-1.8	-17.1	-0.2
O=C(Nc1ccc(S(=O)(=O)N2CCc3ccccc32)cc1)Nc1cccc(Cl)c1	x	x	x	-6.0	x
CC1(C)CC(=O)C=C(NCc2ccccc2)C1	9398	-1.6	-12.3	-17.1	-1.4
O=C1CC(N2C(=O)/C(=C/C=C/c3ccccc3)SC2=S)C(=O)N1c1ccccc1 (stereo unspecified)	2114	34.8*	21.1	-3.5	64.2*
C/C=C(\C)CN1CCN(c2ccccc2)CC1	3058	1.8	-5.1	-20.0	-0.5
Cc1ccccc1-n1c(=O)cc(N2CCc3ccccc3C2)[nH]c1=O	19487*	-15.2	11.0	11.5	8.5
O=C(Cn1cnc(-c2ccc(F)cc2)cc1=O)NCc1ccccn1	x	x	x	-7.0	x
Cn1c(=O)c2c(ncn2CC(=O)N(Cc2ccccc2)c2ccccn2)n(C)c1=O	23173*	0.0	-1.8	4.6	0.4
O=c1[nH]ncc(N/N=C/c2ccccc2)c1Cl	15870	1.5	0.7	x	1.4
O=C(CCc1ccccc1)NCC1CCN(c2ccncc2)CC1	x	x	x	-2.0	x
COc1ccc(NC(=O)c2ccc(=O)n(Cc3cccc(Cl)c3)c2)cc1OC	x	x	x	-8.0	x
COCCn1c(CN2CCN(c3ccccc3)CC2)nc2c1c(=O)n(C)c(=O)n2C	3976	0.4	12.5	-6.2	0.0
SMILES	Bead autofluor	Anthrax LF prot	BoNT-F LC inh	SSB-PriA inh	BoNT-A LC inh2
Fc1ccc(CNc2ccc(CNc3ncn[nH]3)cc2)cc1	21380*	-4.0	4.0	8.6	6.4
O=S(=O)(c1ccc(OC(F)(F)F)cc1)N1CCN(c2cc(-c3ccccc3)ncn2)CC1	x	x	x	-21.0	x
Cc1ccc2sc3ccc(NC(=O)c4ccccc4Cl)cc3c(=O)c2c1	22506*	11.3	4.0	-28.4	8.0
CNC(=O)c1sc(-c2ccccc2)nc1C	2996	-0.4	0.5	-1.2	0.1
CC1=CC(C)(C)Nc2ccc(OS(=O)(=O)c3ccc(C)cc3)cc21	17799*	-0.2	4.2	-8.7	5.3
CC(=O)Nc1ccc(NC(=O)CN2CCN(c3cccc(C(F)(F)F)c3)CC2)cc1	2572	-1.8	-7.6	1.8	0.0
CN(CC(=O)Nc1cccnc1)S(=O)(=O)c1cc(Cl)ccc1Cl	25881*	-3.1	-7.4	-13.8	u
CCCc1nnc(NC(=O)CCC(=O)NCc2ccccc2OC)s1	22157*	-1.6	0.5	-1.8	0.2
CCCCn1c(O)c(C(CC)=NCc2ccc(F)cc2)c(=O)[nH]c1=O	u	-22.2	-1.8	5.6	0.9
COC(=O)c1ccc(NC(=O)C(=O)NCC2CCN(c3nc4ccccc4o3)CC2)cc1	x	x	x	1.0	x
CCCn1nc(-c2ccco2)c2sc(N3CCCCC3)nc2c1=O	x	x	x	-6.0	x
O=C(Cc1ccc(F)cc1)NC[C@H]1CCCN1c1ccccc1	x	x	x	11.0	x
CN(c1ccccc1)S(=O)(=O)c1cccc(NC(=O)Cn2cnc3ccccc3c2=O)c1	5034	-2.4	u	-3.1	-1.2
Cc1cc(C)n(C/C=C/Cn2nc(C)cc2C)n1	20615*	0.5	-1.9	-29.1	u
CCOc1ccc(N(CC(=O)NCc2ccco2)S(=O)(=O)c2ccc(OC)c(OC)c2)cc1	3418	-0.9	5.5	-10.8	-1.2
COc1ccccc1NC(=O)CSc1ncnc2c1oc1ccccc12	20328*	-2.3	0.5	-29.8	0.8
CCOC(=O)c1cc(NC(=O)N(C(C)C)C2CCCCC2)c(C)nc1C	2869	-6.4	-0.3	9.2	0.6
COc1ccc(C(=O)NC(=S)N(Cc2ccccc2)Cc2ccccc2)cc1	16570*	-5.9	-1.5	-0.2	0.0
Nc1nc(SCC(=O)Nc2ccc(Br)cc2F)n[nH]1	2436	-1.1	-10.5	-3.7	0.0
Cc1ccccc1NC(=S)c1ccc2ccccc2n1	4494	-1.4	2.9	65.0*!	1.2
O=C(c1ccc(F)cc1)c1c[nH]c(C(=O)NCCCN2CCOCC2)c1	5926	-1.9	-13.2	-10.4	-0.2
CSc1ncccc1C(=O)N1CCC(CNC(=O)C(=O)NCc2ccc3c(c2)OCO3)CC1	x	x	x	-6.0	x
C#CCN(C)Cc1ccc(O)c2ncccc12	x	x	x	109.5*	x
CC(=O)N(Cc1ccccc1)c1ncc2c(n1)c(=O)c(C#N)c1ccccn12	4955	-0.1	22.6	48.4*	2.3
Cn1c(SCc2ccc(Br)cc2)nnc1-c1cccs1	16457*	-4.5	3.3	7.1	0.6
SMILES	Bead autofluor	Anthrax LF prot	BoNT-F LC inh	SSB-PriA inh	BoNT-A LC inh2
Cc1ccc(CNC(=O)c2cc(C)nn2-c2ccccc2)cc1	4071	-2.0	1.3	-21.9	0.5
CCn1nc(C)c(NC(=O)/C=C/c2cnn(C)c2)c1C	19664*	-9.1	10.0	-14.1	8.8
COc1ccccc1NC(=O)N(CCN1CCCC1)Cc1cc2cc(C)ccc2[nH]c1=O	23245*	-0.1	-2.4	-6.9	-2.8
O=c1[nH]c(=O)n(-c2cccc(Cl)c2)c(O)c1/C=N/c1ccccn1	2611	-1.4	-1.7	x	0.2
COc1ccc(/C=C/C(=O)c2ccc(Cl)cc2)c(OC)c1	18548*	0.2	1.3	0.5	4.3
Cn1nnnc1SCCNCc1cccnc1	11069	-2.7	3.6	-9.6	-0.1

From PubChem
